Screening data deposited in PubChem by several laboratories.
An excerpt weighted towards active compounds, which were near 2.2% of everything screened.
aSyn 5UTR inh: MLPCN primary screen, SNCA 5' untranslated region. alpha-synuclein 5'UTR reporter, inhibitor activity. inhibition, % (tested at 7.5 µM). 300,000 tested, 0.82% active. AID 1813; in the data active = inhibition above about 60%; inconclusive = no clear call, values can overlap the other calls;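 note: H4 neuroglioblastoma cells stably carrying SNCA 5'UTR luciferase fusion; 0% = DMSO wells and 100% = positive control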
IEC-6 cytotox: kills IEC-6 intestinal cells in KLF5 counter-screen. 290,000 tested, 0.78% active. IEC-6 cytotoxicity, luminescence viability. inhibition, % at 5 µM. AID 1825; in the data active = inhibition above about 22%;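 note: 0% = plate median of test compound wells and 100% = cytotoxic reference compound wells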
BaF3 tox: reduces parental Ba/F3 cell viability, JAK2V617F counter-screen | CellTiter-Glo ATP luminescence | inhibition, % at 5.6 µM | 220,000 tested, 1.1% active;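 active = inhibition above a per-campaign cutoff, the mean inhibition of all tested compounds plus 3 SD, cut at about 27% in these data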;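 note: 0% = DMSO wells and 100% = JAK Inhibitor I control wells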
APP transl inh: APP translation inhibition | SH-SY5Y APP 5'UTR-luciferase reporter, luminescence | inhibition, % at 2 µM | 190,000 tested, 0.82% active | AID 1285;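 active = inhibition above a set limit, derived from the sample mean plus 3 SD, cut at about 45% in these data; inconclusive = one replicate passes the limit while the other fails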
Ba/F3 V617F tox: lowers viability of Ba/F3 cells expressing EpoR and JAK2V617F | inhibition, % at 5.6 µM | 220,000 tested, 1.1% active | AID 1446 | ATP luminescence;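 active = inhibition above the campaign mean plus 3 SD over all tested compounds, cut at about 24% in these data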;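 note: cytokine-independent growth of Ba/F3 cells driven by EpoR plus mutant JAK2; 0% = DMSO-treated cells and 100% = JAK inhibitor I control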
KLF5 inh: inhibitors of KLF5 expression; DLD-1 KLF5 promoter-luciferase reporter, luminescence; inhibition, % at 5 µM; 290,000 tested, 0.23% active;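 active = inhibition above a per-plate limit of that plate's mean compound inhibition plus 3 SD, cut at about 60% in these data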;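 note: 0% = DMSO wells and 100% = LY294002 at 200 µM; higher means less KLF5 promoter-driven luciferase light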
Numbers without * were called inactive; u = inconclusive; x = not tested or not shown.

SMILES	aSyn 5UTR inh	IEC-6 cytotox	BaF3 tox	APP transl inh	Ba/F3 V617F tox	KLF5 inh
CC(C)(C=O)C1=CC(=O)c2ccccc2C1=O	x	6	10	80*	4	-14
CCOc1ccc(CNC(=O)Cn2nc(C)n3nc(-c4ccccc4)cc3c2=O)cc1	2	5	x	x	x	-14
COc1ccc(CNCC(O)COc2cccc3c2OC(C)(C)C3)cc1 (configuration not stated)	0	17	29*	6	20	-12
O=C(CNC(=O)c1ccccc1Br)N/N=C/c1cc(Br)ccc1O	70*	-2	3	32	-1	-3
N#CC1=C(N)Oc2cc(N)ccc2C1c1ccsc1 (configuration not stated)	-12	-2	7	4	-2	-27
CC1(C)COCN1S(=O)(=O)c1ccc(C(=O)Nc2nnc(-c3ccc(Cl)s3)o2)cc1	92*	6	3	44	-4	-20
O=C1C=C(N2CCOCC2)c2ccccc2C1=O	114*	-7	x	x	x	-17
O=C(CCN1C(=O)/C(=C/c2ccccc2Cl)SC1=S)Nc1ccccc1C(=O)O	-3	-13	x	x	x	-21
COc1ccc(C(CCN2CCOCC2)c2c(O)cc(OC)cc2OC)cc1 (configuration not stated)	8	x	x	x	x	x
O=C(NCCC1CCCCN1S(=O)(=O)c1ccc(Cl)cc1)C(=O)NCc1ccncc1 (configuration not stated)	62*	x	x	x	x	x
CC(C)(C)c1ccc(/C=C(\c2nc3ccccc3[nH]2)S(=O)(=O)c2ccccc2)cc1	-78	x	x	x	x	x
Cc1ccc(S(=O)(=O)N2CCC(NC(=O)c3ccccc3)CC2)cc1	23	4	90*	8	-1	-18
Cn1c(=O)c2c(ncn2CC(=O)OCC(=O)Nc2ccccc2Cl)n(C)c1=O	-6	1	3	-15	-4	4
O=C(Nc1cc(S(=O)(=O)N2CCCCC2)ccc1O)c1ccccc1NS(=O)(=O)c1ccc(F)cc1	-5	-9	7	6	0	-57
O=C(c1nn2c(C(F)(F)F)cc(-c3cccs3)nc2c1Cl)N1CCCc2ccccc21	78*	-1	3	14	2	-12
FC(F)(F)c1ccc(Sc2nnc(-c3cccs3)n2CC2CCCO2)nc1 (configuration not stated)	20	0	1	19	-1	-12
Cn1c(Oc2ccc(Cl)c3cccnc23)nc2c1c(=O)n(Cc1ccccc1Cl)c(=O)n2C	x	0	94*	-6	-2	-11
C/C(Cl)=C\C[N+](C)(C)CC(=O)OCCc1ccccc1	13	-7	-3	x	0	-32
O=C1NC(=O)/C(=C\c2ccc(OCc3cccc(C(=O)O)c3)c(Cl)c2)N1	70*	-1	5	-79	0	-32
CC(C)(C)c1cc(C(=O)N/N=C/c2ccccc2O)n(-c2ccccc2)n1	62*	0	0	66*	-5	-12
Cc1ccc(Nc2nc(NCC3CCCO3)nc(N)c2[N+](=O)[O-])cc1 (configuration not stated)	41	-2	8	5	1	-22
Cn1nc(CC(=O)Nc2ccc(N3CCN(C(=O)OC(C)(C)C)CC3)cc2)c2ccccc2c1=O	77*	11	60*	10	50*	11
COc1ccc(/C=N/NC(=O)c2nc(-c3ccccc3)n(-c3ccccc3)n2)c(O)c1	87*	3	2	49*	-4	-15
Cc1ccc(C)c(S(=O)(=O)NCC(=O)Nc2ccc3c(c2)OCO3)c1	-18	-3	x	x	x	-15
C/C(=N\N=C1\NC(=O)C(CC(=O)Nc2ccc(C)c(Cl)c2)S1)C(C)(C)C (configuration not stated)	-3	6	-1	-14	-3	4
SMILES	aSyn 5UTR inh	IEC-6 cytotox	BaF3 tox	APP transl inh	Ba/F3 V617F tox	KLF5 inh
C[n+]1c2n(c3ccccc31)N=C(c1cc(C(C)(C)C)c(O)c(C(C)(C)C)c1)CS2	68*	18	79*	30	99*	29
O=C(O)c1cccc(S(=O)(=O)N2CCSCC2)c1	-3	-6	5	3	-3	7
CCOC(=O)c1c(C)oc2cc(Cl)c(O)c(CN(C)C)c12	-57	6	2	x	0	-91
Cc1ccc(N/C(N)=N/c2nc(C)cc(N3CCCCC3)n2)c(C)c1	-1	21	66*	12	71*	10
COc1ccc(N2CCN(C(=O)CC(C)S(=O)(=O)c3ccc4c(c3)NC(=O)CO4)CC2)cc1 (configuration not stated)	21	-5	x	x	x	-9
Cc1ccc2c(c1)CCCN2C(=O)c1ccc2c(c1)OCO2	-18	2	30*	-11	29*	-41
CC1(C)N=C(N)NC(Nc2ccc(Br)cc2)=N1	13	2	35*	-9	9	-15
O=C(NNc1c2ccccc2nc2ccccc12)c1ccccc1O	-93	7	3	1	0	-3
CN1CCN(C2=Nc3c(Cl)cc(Cl)c4cccc2c34)CC1	23	3	10	24	7	-22
CCSc1nnc(NC(=O)c2nc(S(=O)(=O)Cc3ccc(F)cc3)ncc2Cl)s1	10	-6	x	x	x	-6
Cc1cc(-n2c(C)cc(C(=O)CSc3ncnc4ccccc34)c2C)no1	-40	5	51*	4	44*	-7
CCCCN(C)S(=O)(=O)c1ccc(C(=O)Nc2nnc(-c3cccs3)o2)cc1	81*	-11	1	36	1	25
CC(C)=CCC/C(C)=C/CC(C)(C)CNCCN1CCNCC1	-64	5	10	4	7	-8
O=C(NNC(=O)c1cccnc1SCc1cccc([N+](=O)[O-])c1)c1ccc(F)cc1	-1	-11	7	20	0	8
CN1C=C/C(=C\c2cc[n+](C)c3ccccc23)c2ccccc21	74*	6	51*	32	19	-6
CCOC(=O)C1CCN(Cc2ccc(O)c3ncccc23)CC1	31	1	50*	41	82*	1
COc1cc(C(=O)O/N=C(\N)Cc2ccc([N+](=O)[O-])cc2)cc(OC)c1OC	81*	12	1	x	-1	1
COc1ccc(NC(=O)NCc2ccco2)c(OC)c1	-22	-2	0	-6	-3	-25
COc1ccc(NC(=O)C(=O)NNC(=O)c2cccs2)cc1	-32	-2	8	64*	1	-24
Cc1cc(SCC(=O)N/N=C/c2ccccc2C(=O)O)c(C)cc1Br	5	-8	x	x	x	-19
O=C(CCCc1nc(-c2ccccc2Cl)no1)NC1CCCC1	99*	-6	x	x	x	47
C#CC[N+](C)(C)CCCCCCCC	28	3	43*	-16	66*	14
CCc1ccc(NC(=S)N(CCCN2CCN(C)CC2)Cc2cccs2)cc1	0	-1	11	-14	3	-22
O=C(O)c1cc(-c2ccc(O)cc2)nc2ccccc12	5	-2	3	x	-1	-27
O=C(CCCN1C(=O)S/C(=C\c2ccccc2)C1=O)NNC(=O)c1ccccc1O	83*	0	4	63*	-4	12
Cc1ccc(S(=O)(=O)N2CCCC2C(=O)OCc2nc3ccccc3s2)cc1 (configuration not stated)	-10	3	5	16	-4	-17
CCCOc1ccc(/C=N/Nc2cc(N3CCOCC3)ncn2)c(O)c1	3	-2	x	x	x	79*
COc1ccc(-c2cc(C(=O)Nc3cc(OC)cc(C(=O)Nc4cccc(C(F)(F)F)c4)c3)[nH]n2)cc1	12	x	x	x	x	x
CC#CC[N+](C)(C)CCCCCCCCCCCC	8	24*	81*	-13	101*	24
